Measurements published in PubChem BioAssay AID1529 (NMMLSC, 2009).
Out of some 290,000 compounds screened, about 4,200 (1.4%) were called active.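 The calls were made as follows: active = binding response more than 3 SD above or below the average of its plate-row segment, actives on both sides; inconclusive = wells at one plate position flagged as instrument error; inactive = the rest.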 The sample as a whole holds a higher share of actives than the screen did.

Molecular target: Mitogen-activated protein kinase kinase kinase 3 (Homo sapiens) (UniProt Q99759)
Sequence (Q99759 whole entry, looked up): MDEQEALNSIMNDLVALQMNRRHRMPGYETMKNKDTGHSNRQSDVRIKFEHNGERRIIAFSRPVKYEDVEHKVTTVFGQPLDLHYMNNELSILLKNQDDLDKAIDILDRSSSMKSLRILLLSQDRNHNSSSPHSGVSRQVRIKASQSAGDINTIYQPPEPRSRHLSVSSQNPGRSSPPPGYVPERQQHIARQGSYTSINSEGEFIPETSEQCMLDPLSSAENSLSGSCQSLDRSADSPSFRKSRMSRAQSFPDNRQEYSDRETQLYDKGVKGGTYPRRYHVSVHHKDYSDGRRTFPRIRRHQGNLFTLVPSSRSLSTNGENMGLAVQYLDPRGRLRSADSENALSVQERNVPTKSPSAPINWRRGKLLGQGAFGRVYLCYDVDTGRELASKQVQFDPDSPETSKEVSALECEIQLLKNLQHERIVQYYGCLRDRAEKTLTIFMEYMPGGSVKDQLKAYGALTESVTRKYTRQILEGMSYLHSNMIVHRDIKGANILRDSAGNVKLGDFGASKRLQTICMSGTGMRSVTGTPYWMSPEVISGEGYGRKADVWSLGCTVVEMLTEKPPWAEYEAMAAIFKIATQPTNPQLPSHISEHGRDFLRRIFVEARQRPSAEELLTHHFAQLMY
Experiment: compounds raising or lowering MEK5 association with MEKK3 PB1 – biochemical, wildtype MEKK3, multiplex bead flow cytometry, Alexa488-MEK5, primary screen (AID 1529);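 also: Alexa488 bead fluorescence after subtracting the streptavidin-only scavenger bead signal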
Settings: bead-based flow cytometry, Alexa488-MEK5 binding to MEKK3; at 10 µM; actives lie on both sides; 0 = blocked by unlabeled MEK5, 100 = vehicle

Binding response (% of control), active:
CCCc1cc(=S)n2c([nH]c3ccccc32)c1C#N 1% [inhibitor]
COc1ccc(CNC(=O)C2CCN(S(C)(=O)=O)CC2)cc1 39% [inhibitor]
COc1cccc(OCC(=O)NNC(=O)c2cnccn2)c1 2% [inhibitor]
N=C1/C(=C/c2cccn2-c2cccc([N+](=O)[O-])c2)C(=O)N=C2SC=CN12 135%
Cc1ccc(N(CCC(=O)O)S(=O)(=O)c2cccc(C(F)(F)F)c2)cc1 3% [inhibitor]
COC(=O)c1c(NC(=O)COC(=O)[C@@H](NS(=O)(=O)c2ccccc2)C(C)C)sc2c1CCC2 2% [inhibitor]
CC(=O)N1CCN(S(=O)(=O)c2ccc(C)c([N+](=O)[O-])c2)C1C(C)C (centres undefined) 128%
Cc1ccccc1-c1ccc(Nc2ccc(C(=O)N3CCOCC3)cc2)nn1 79% [inhibitor]
COc1ccc(S(=O)(=O)Nc2ccc3oc(C)c(C(C)=O)c3c2)cc1 122%
Cc1cc(Cl)ccc1OCc1nc(-c2ccncc2)no1 73% [inhibitor]

Binding response (% of control), inactive:
Cc1cccc(OCC(=O)Nc2ccc(C(=O)O)cc2NC(=O)COc2cccc(C)c2)c1 105%
Cc1ccc(CC2CC(=O)N(c3cc(C)ccc3C)C2=O)cc1 (centres undefined) 101%
O=C(CNC(=O)C(c1ccccc1)c1ccccc1)N/N=C\c1ccc2c(c1)OCO2 104%
Cc1ccc2c(c1)N(C(=O)CCC(=O)NCc1cccnc1)CCO2 100%
Cc1cccc(NC(=O)Nc2ccc(OCc3ccccc3)cc2)n1 99%
Cc1cc(C)nc(-n2nc(C)cc2NC(=O)c2ccc(F)cc2F)n1 105%
Cc1c(CN2CC[C@@H](N3CCN(c4ccccn4)CC3)[C@H](O)C2)[nH]c2ccc(F)cc12 104%
COCCNC(=O)CCCn1c(=O)c2ccccc2n(Cc2cccc([N+](=O)[O-])c2)c1=O 101%
CCOC(=O)c1ccc(Nc2cc3ccccc3c(=O)[nH]2)cc1 100%
CC(C)C(C)NC(=O)COc1ncnc2ccccc12 (centres undefined) 106%
COc1cccc(OC)c1C(=O)Nc1ccc2c(c1)n(C)c(=O)n2C 109%
CN(C)/C=C/c1c(C#N)c(=O)ncn1Cc1ccccc1 103%
COc1cccc(OCC(=O)Nc2ccccc2C(N)=O)c1 110%
CCC(=O)N1CCN(c2ccccc2NC(=O)COc2cccc(C)c2C)CC1 102%
COc1ccc(C#Cc2c(-c3ccc(OC)cc3)oc3ccc(-c4ccc5c(c4)OCO5)cc23)cc1 95%
CCCCC(CC)CNCc1cccn1CCN1CCOCC1 (centres undefined) 100%
CC(C)(C)OC(=O)N1CCC(C(=O)NNC(=O)c2ccc(Cl)cc2Cl)CC1 101%
COc1cc2c(cc1OC)C(c1ccncc1)CC(=O)N2 (centres undefined) 109%
Cc1ccc(-n2c(SCC(=O)N3c4ccccc4Sc4ccccc43)nnc2-c2ccncc2)cc1 97%
COc1ccccc1/C=C1\SC(=O)N(CCC(=O)N(C)C2CCS(=O)(=O)C2)C1=O (centres undefined) 98%
Cc1ccc(-c2noc(CSc3nnc(-c4ccncc4)n3-c3ccc(F)cc3)n2)cc1 106%
Cc1cc2cc(CNC(=O)c3ccc(S(=O)(=O)N4CCOCC4)cc3)ccc2[nH]1 94%
C=CCSc1nnc(N2C(=O)C(O)=C(C(=O)c3ccco3)C2c2ccc(F)cc2)s1 (centres undefined) 101%
CCOC(=O)c1ccc(NC(=O)CNC(=O)c2ccco2)cc1 108%
COc1cc(NC(=O)CN2C(=O)NC(C)(c3ccc(OC(F)F)cc3)C2=O)cc(OC)c1OC (centres undefined) 100%
COc1nnc(-c2ccc(C)c(S(=O)(=O)N(C)C)c2)c2ccccc12 101%
O=C(CCCOc1ccccc1)Nc1cccc(C(=O)O)c1 106%
Oc1ccc(Br)cc1/C=N/Nc1ccccn1 99%
CC(C)(C)NC(=O)c1ccc(Cn2cc(C(F)(F)F)ccc2=O)cc1 100%
CCc1c(C)sc(NC(=O)c2cccs2)c1C(N)=O 100%
Cc1ccc(S(=O)(=O)NCC(C)NS(C)(=O)=O)cc1 (centres undefined) 97%
O=C(CN(C(=O)c1nsc(Cl)c1Cl)c1cccc(F)c1)NC1CCCC1 99%
O=C(NC1CCCCCC1)c1cccnc1Sc1ccc(Cl)cc1 91%
COc1ccc(/C=N/Nc2nc(-c3ccc(C)cc3)c(C#N)c(=O)[nH]2)cc1 104%
COc1ccc(NC(=O)CS(=O)(=O)c2ccccc2)cc1 105%
C=CCOc1cccc(C2NC(=O)c3ccccc3O2)c1 (centres undefined) 91%
CCCc1cc(=O)[nH]c(SCC(=O)N2C(C)CCCC2C)n1 (centres undefined) 107%
COc1ccc2c(c1)CCNC2Cc1ccc(OC)c(O)c1 (centres undefined) 98%
C=CCN1C(=NC(=O)COc2ccccc2)SC2CS(=O)(=O)CC21 (centres undefined) 102%
COc1cccc(C(=O)OCc2cc(=O)oc3c(C)c(C)ccc23)c1OC 103%
COc1ccc(OCCC(=O)c2ccc(OC)cc2)cc1 102%
COc1ccc(N2CCN(C(=O)CN3C(=O)COc4ccccc43)CC2)cc1 101%
COc1cccc2sc(N(CCCN(C)C)C(=O)C(c3ccccc3)c3ccccc3)nc12 111%
COC(=O)C1(C)NC(c2ccccc2OC)C2C(=O)N(c3ccccc3)C(=O)C21 (centres undefined) 104%
COC(=O)c1ccc(S(=O)(=O)NCc2ccccc2)n1C 78%
O=C(CCN1C(=O)[C@@H]2Cc3ccccc3CN2C1=O)NCCc1ccccc1 99%
O=C(Nc1cccc(NC(=O)c2cccc(F)c2)c1)c1ccccc1 101%
CC(=O)Nc1ccc(Oc2ccc3c(c2)C(=O)NC3=O)cc1 105%
C#CCOCCOCCOCCNc1nc(N2CCN(C(=O)C([C@@H](C)CC)n3cc(C(N)COC(=O)C(F)(F)F)nn3)CC2)nc(N2CCN(C(=O)[C@H](CCCCN)n3cc(C(N)CC(C)C)nn3)CC2)n1 (some centres undefined) 120%
